In PubChem BioAssay AID1479 (National Center for Advancing Translational Sciences (NCATS), 2009):
The whole screen tested about 280,000 compounds, of which about 820 (0.29%) were called active. Not shown: some 1% with an inconclusive outcome. Many of the other results were omitted from the sample, so actives are more common in it than they were. A number with no mark means an inactive call. The call rests on the fitted dose curve; in most records, active means well fitted curve in either direction with a large enough effect; inconclusive means small, poorly fitted or top-dose-only effect; inactive means flat fitted curve, though single readings scatter.

Assay: Total Fluorescence Counterscreen for Inhibitors of the Interaction of Thyroid Hormone Receptor and Steroid Receptor Coregulator 2
Details: TRb/SRC2 Texas Red total fluorescence interference; series mostly up to 201 µM; fluorescence change, negative = quenching: at the top concentration
Description: NIH Molecular Libraries Probe Production Network [MLPCN]
NIH Chemical Genomics Center [NCGC]
Assay Provider: R. Kip Guy, St. Jude Children's Research Hospital
Thyroid receptor (TR) regulates many homeostatic processes including basal metabolism, cardiovascular function, body weight, and lipid trafficking. TR modulators are potential therapeutics for obesity and hyperlipidemias but current thyroid analogs have undesirable side effects, particularly cardiac stimulation. To identify inhibitors that specifically prevent the interaction of TR with the steroid receptor […] 2 (SRC2), a fluorescence polarization assay was screened. This assay detects interaction of the ligand-binding domain of human TRb with a Texas Red labeled SRC2 peptide, corresponding to a 20 amino acid region of the nuclear receptor interaction domain (Arnold et al., 2006). Total fluorescence (555 nm excitation and 632 nm emission) was measured to identify potential fluorescent and light absorbing compounds. Such compounds may be artifacts that interfere with the fluorescence polarization assay.
Arnold, L. A.; Estebanez-Perpina, E.; Togashi, M.; Shelat, A.; Ocasio, C. A.; McReynolds, A. C.; Nguyen, P.; Baxter, J. D.; Fletterick, R. J.; Webb, P.; Guy, R. K. A high-throughput screening method to identify small molecule inhibitors of thyroid hormone receptor coactivator binding. Sci STKE 2006, p 13.
NCGC Assay Protocol Summary:
For screening, 5 uL/well 0.6 uM TRb and 20 nM SRC2 Texas Red in protein buffer (20mM Tris hydrochloride, 100mM NaCl, 10% glycerol, 1mM EDTA, 0.01% NP-40, 1mM DTT, 1uM T3 and 5% DMSO) was dispensed into black solid 1536-well plates (Grenier) using a solenoid-based dispenser. Following transfer of 23 nL compound or DMSO vehicle by a pin tool, the plates were centrifuged 15 s at 1000 RPM and incubated 5 hr at ambient temperature. The plates were read by an Envision (Perkin Elmer) to detect fluorescence polarization of SRC2 Texas Red (555 nm excitation and 632 nm emission). Data were normalized to unbound (all components except TRb) and bound SRC2 Texas Red controls. Total fluorescence (TF) was calculated as follows: TF = S + 2P where S and P are fluorescence readings in the parallel and perpendicular channels, respectively.
Keywords: NIH Roadmap, MLPCN, MLI, MLSMR, qHTS, NCGC, qHTS, thyroid hormone receptor, steroid receptor coactivator, fluorescence polarization
On the % scale 0 is the no-effect control and ±100 the full control effect; potency means the concentration at half of the fitted maximal effect; tags describe the fitted curve by direction and shape or compound fluorescence and quenching.

Structure (SMILES) | Potency | fluorescence change, negative = quenching [%]
CC(C)OC(=O)Nc1ccccc1 | – | -3.86
Clc1ccc([C@@]2(Cn3cncn3)C[C@H](Br)CO2)c(Cl)c1 | – | 0.213
CCOP(OCC)OCC | – | -0.876
CCCN(CCOc1c(Cl)cc(Cl)cc1Cl)C(=O)n1ccnc1 | inactive | –
CCC(C)(C)c1ccc(O)c(C(C)(C)CC)c1 | – | -0.0155
CCOP(=O)(OCC)SCS(=O)(=O)C(C)(C)C | – | -3.78
CCC/C(=N\OCC)C1=C(O)CC(CC(C)SCC)CC1=O (stereo not given) | – | -0.248
O=C1NC(=O)N(c2ccccc2)C(=O)/C1=C/c1ccc([N+](=O)[O-])s1 | 44.7 µM [fluorescent] (active) | –
CCCCC(=O)N/N=C/c1c(O)n(CC)c(=S)n(CC)c1=O | 0.316 µM [quencher] (active) | –
Fc1ccc(Oc2ccnc3cc(Cl)cc(Cl)c23)cc1 | – | -9.31
